# Source: PubChem (National Center for Advancing Translational Sciences (NCATS))
# The list is not random: actives were taken first. Their share in the collection is about 2.7%.
# FBPA coupling cs: counter-screen for Giardia aldolase inhibitors: coupling enzyme system | activity change, negative = inhibition, % at 58.2 µM, hits read low | AID 2472 | hit rate 0.67% among 290,000 | coupling enzyme system counterscreen, AmpLite Red fluorescence; in the data active means activity change below about -30%
#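 Counterscreen lacking aldolase: glyceraldehyde-3-phosphate coupling-enzyme reagent preincubated 10 min at RT with compound (at 57.5 uM final), then substrate/coupling system with AmpLite Red added; fluorescence read at 525/598 nm after 20 min RT.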
# Tau fibril ThT: tau fibrillization inhibition (ThT binding). Potency, µM (series often up to 57.4 µM), inactives show top-dose activity, negative = inhibition, most hits filed as inhibitors. AID 1460. recombinant tau K18 P301L, heparin-induced fibrillization, ThT fluorescence. P10636. hit rate 2.1% among 270,000; further: potency means the concentration at half of the fitted maximal effect; nearly all actives have a fitted effect of over 55% in size
# Target sequence (P10636 561-689 P618L limits assumed): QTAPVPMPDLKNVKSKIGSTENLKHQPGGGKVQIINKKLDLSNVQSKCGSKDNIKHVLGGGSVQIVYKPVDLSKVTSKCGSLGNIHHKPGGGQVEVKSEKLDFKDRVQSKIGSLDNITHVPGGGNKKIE
#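 Heparin-induced fibrillization of the P301L-mutant K18 repeat-domain fragment of human tau was followed by ThT binding in quantitative high-throughput format.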
# Tau fibril FP: blocks human tau fibril formation measured by polarization | Potency, µM (doses to about 57.7 µM), for the others: at the top dose activity, negative = inhibition, usual class: inhibitors | hit rate 0.39% among 280,000 | K18 P301L tau heparin fibrillization, Alexa594 FP, 6 h | P10636; further: potency means the concentration at half of the fitted maximal effect; nearly all actives have a fitted effect of over 55% in size
#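 Compound effects on tau fibrillization are measured by Alexa 594 fluorescence polarization (ex 555, em 632 nm). K18 P301L tau is used at 15 uM with 0.24 uM labeled tracer, and 20 uM heparin induces aggregation over 6 hr at 37 C.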
# Tau fluor counter: counter-screen for tau fibril formation inhibitors | tau K18 P301L Alexa594 fluorescence, heparin fibrillization | Potency, µM (doses to about 57.7 µM), inactives show top-dose activity change, negative = decrease | hit rate 0.93% among 280,000; further: potency means the concentration at half of the fitted maximal effect; nearly all actives have a fitted effect of over 55% in size
#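 Human tau K18 P301L (15 uM unlabeled, 0.24 uM Alexa 594-labeled) in 100 mM sodium acetate pH 7 with 20 uM heparin, 6 hr at 37 C. ThT 30 uM added, 1 hr ambient; Alexa 594 FP and total fluorescence read at 555/632 nm.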
# An asterisk follows results filed as active; ? = inconclusive; / = no result given; [ ] = remark or other dose. Unless noted, the call rests on the fitted dose curve; in most records, active means well fitted curve in the direction sought with a large enough effect; inconclusive means small, poorly fitted or top-dose-only effect, or another doubt; inactive means no such curve, though single readings can be large; an effect the other way counts as inactive or inconclusive. On the % scale 0 is the no-effect control and ±100 the full control effect.
SMILES,FBPA coupling cs,Tau fibril ThT,Tau fibril FP,Tau fluor counter
CNC(=O)C1CCCN(c2nnc(C)c3c(C)n(-c4ccccc4)nc23)C1 (stereo not drawn),/,8%,-1%,7%
CN(C)S(=O)(=O)c1ccc(-c2csc(N/N=C/c3ccc(O)cc3)n2)cc1,-5,14µM*,-6%,10µM*[quencher]
COc1ccc(-c2oc(NC(=O)CSc3ncn[nH]3)c(C#N)c2-c2ccc(OC)cc2)cc1,9,?,0%,14µM*[quencher]
COc1cc(-c2nc3cnccn3c2Nc2ccc3c(c2)OCCO3)ccc1O,0,?,9%,?
COc1ccc(NC(=O)CSc2nc3ccccc3n2CC(=O)NCc2ccc(F)cc2)cc1,/,-11%,?,-18%
O=C(O)COc1ccccc1/C=N/Nc1ccc(S(=O)(=O)N2CCOCC2)cc1[N+](=O)[O-],-1,?,2%,-11%
Oc1ccc2c(c1)c1c3n2CCNC3CCC1 (stereo not drawn),-6,/,/,/
CC(=O)Nc1ccc(NC2=C/C(=N/S(=O)(=O)c3cccs3)c3ccccc3C2=O)cc1,-35*,?,?,5µM*[quencher]
CC1=C(CC(=O)c2ccc(Cl)cc2)C(=O)c2ccccc2C1=O,-40*,?,?,?
Cc1ccc(C2=NN=C(NC(=O)CSc3nncn3C)SC2)cc1,-2,22µM*,?,-18%
C[C@@H]1C(c2cccc(Cl)c2)=NN(c2ccc(Br)cc2)[C@H]1C(=O)N1CCOC1=O,-2,?,-7%,14µM*[quencher]
O=C(NCCc1c[nH]c2ccccc12)c1ccc2c(c1)OCO2,-4,/,/,/
COc1ccc(-c2c(C)nn3c(-c4ccccc4)cc(-c4ccccc4)nc23)cc1,/,-12%,8%,-27%
CCOCCCNC(=O)c1c[nH]c2ccc(S(=O)(=O)Nc3cccc(OC)c3)cc2c1=O,6,0%,1%,3%
O=C(N/N=C/c1sc2ccccc2c1O)c1ccccc1,-2,?,-7%,?
Cc1ccc(CNC(=O)c2sc3nc(C)cc(C)c3c2-n2cccc2)cc1,/,8%,?,7%
CCCn1c2ccccc2c2cnn(CC(=O)NCc3cc(OC)ccc3OC)c(=O)c21,/,13%,-2%,9%
CCN(CC)c1ccc(C2Nc3cccc4cccc(c34)N2)c(O)c1,-8,16µM*,-16%,14µM*[quencher]
CCCc1cc(-c2[nH]ncc2-c2ccc(C(=O)OCC)o2)c(O)cc1O,-1,-14%,?,14µM*[quencher]
CO/N=C/c1ccc(Sc2ccccc2)c([N+](=O)[O-])c1,2,?,-4%,?
CCOc1ccc2nc(N3C(=O)/C(=C/c4ccc(Cl)cc4)NC3=S)sc2c1,2,4.5µM*,-8%,?
O=C(Nc1ccc(OC(F)(F)F)cc1)C(Cc1ccccc1)NS(=O)(=O)c1cccc2nsnc12 (stereo not drawn),/,5%,16µM*,?
COc1cccc(/C=C2\C(=O)C(=O)c3ccccc32)c1,-2,13µM*,2%,-25%
COc1cccc(OCCSc2nc(N)cc(N)n2)c1,1,?,-4%,-13%
COc1ccc(CNC(=O)Cn2c(-c3ccccc3)cc(C(C)=O)c2C)cc1OC,/,-11%,-7%,-13%
SMILES,FBPA coupling cs,Tau fibril ThT,Tau fibril FP,Tau fluor counter
Cc1[nH]n(-c2ccccc2)c(=S)c1C=Nc1cccc([N+](=O)[O-])c1,-5,22µM*,?,-23%
Cc1ccc(Oc2c(C(N)=O)cc([N+](=O)[O-])cc2[N+](=O)[O-])cc1,0,8.9µM*,?,?
COC(=O)C1=C(C)NC(=O)/C1=C\c1cc(C)n(-c2cccc(C)c2)c1C,-11,25µM*,3%,?
O=C1c2cccc3cccc(c23)C(=O)N1CC1CCN(CC(O)COc2ccc3ccccc3c2)CC1 (stereo not drawn),/,13µM*,-5%,16µM*[quencher]
N#Cc1c(-c2ccncc2)c2c([nH]c1=S)CCCC2,-36*,?,-4%,-17%
C/C=C/C=C/C(=O)[C@@H]1[C@@H]([C@]2(C)OC(=O)C(C)=C2O)[C@H]2/C(=C(O)/C=C/C=C/C)C(=O)[C@]1(C)C(=O)C2(C)O (stereo partly drawn),-3,14µM*,?,-4%
S=C(Nc1cccc(Cl)c1)Nc1cccc2cnccc12,4,3%,7%,4%
Cc1c(C(=O)NC(C)c2ccccc2)sc2ncnc(N(C)C3CCCCC3)c12 (stereo not drawn),/,-11%,1%,-10%
Cc1ccc2c(-c3csc(N)n3)c[nH]c2c1,-1,/,/,/
COc1ccc2c(c1)SCCC2=O,2,-5%,11%,-1%
CC(C)(C)c1ccc(OCC(=O)Nc2ccc(C(=O)OC3CCCCC3)cc2)cc1,/,-2%,-4%,-12%
COc1ccccc1-c1ccc(/C=C2/C=C(CC(C)C)OC2=O)o1,-8,8.9µM*,3%,-27%
C#C[C@]1(O)CC[C@@H]2[C@H]3CCC4=CCCC[C@@H]4[C@@H]3CC[C@@]21C,2,/,/,/
COc1ccc(NC(=O)C(NS(=O)(=O)c2cccc3nsnc23)C(C)C)cc1OC (stereo not drawn),/,-15%,5%,-19%
Oc1ccc(Cl)cc1/C=C/c1ccc2cccc(O)c2n1,-11,?,?,25µM*[quencher]
CCN(CC)c1ccc(/C=N/Nc2ccc(C)cc2)c(O)c1,-25,25µM*,-15%,?
c1ccc(Nc2ccc(-n3ccnc3)nn2)cc1,1,?,7%,-16%
COc1cc(C(c2c(C)[nH][nH]c2=O)c2c(C)[nH][nH]c2=O)cc([N+](=O)[O-])c1O,-28,14µM*,?,-25%
CCCC(=O)Nc1nc(C)c(-c2csc(Nc3ccc(Cl)cc3)n2)s1,0,13µM*,7%,14µM*[quencher]
Cc1cc(N2CCCCC2)nc2ccc(NC(=O)/C=C/c3ccccc3Cl)cc12,/,4.5µM*,10%,10µM*[quencher]
CN(C)c1ccc(N=Nc2cccc3ccoc23)cc1,-1,1.4µM*,11%,16µM*[quencher]
N#CC1=C(N)Oc2n[nH]c(-c3ccccc3)c2C1c1cccnc1 (stereo not drawn),2,?,-11%,-14%
CCOc1ccc(OC(=O)c2cn(-c3ccc(C)cc3)c(=O)c3ccccc23)cc1,/,-12%,-6%,-17%
Cc1[nH]c2ccccc2c1C(=O)C(=O)N(C)C1CCCCC1,-1,/,/,/
O=[N+]([O-])c1ccc(N/N=C\c2cccn2-c2ccccc2)nc1,2,7.1µM*,16%,16µM*[quencher]
NC(=S)N/N=C/c1ccc(-c2ccc([N+](=O)[O-])cc2)o1,-13,7.9µM*,?,?
Cc1nnc2c(Nc3cccc(O)c3)nc3ccccc3n12,/,0%,-3%,-6%
CN(C)c1ccc(CNc2nc(-c3ccco3)nn2C(=O)c2cccc([N+](=O)[O-])c2)cc1,/,?,9%,13µM*[quencher]
